# Measured values taken from PubChem BioAssay.
# Activity calls are given as the source filed them.
# Tests used:
# [1] = binders of probe aFSTL3 on microarray, primary screen, stem cell growth factor project, biochemical, small-molecule microarray, fluorescence 635/667 (AID 1064); settings: higher = more signal;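 further: measures binding of the biotinylated anti-FSTL3 antibody to printed compounds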
# [2] = binders from COS7 lysate, DM2A8 probe, primary screen, torsin A project, cell lysate, small-molecule microarray, fluorescence 635/667 (AID 1065); settings: higher = more signal, COS7 lysate expressing mutant human TOR1A
# [3] = binders of probe aFGF2 on microarray, primary screen, stem cell growth factor project, biochemical, small-molecule microarray, fluorescence 635/667 (AID 1067); settings: higher = more signal;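 further: measures binding of biotinylated aFGF2 protein to printed compounds on slides; z-score merges feature fluorescence and signal-to-noise across triplicate slides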
# [4] = binders of probe aFGF10 on microarray, primary screen, stem cell growth factor project, biochemical, small-molecule microarray, fluorescence 635/667 (AID 1071); settings: higher = more signal;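 further: score merges 667 nm spot intensity and signal to noise from triplicate slides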
# [5] = biological target: Neurogenic locus notch homolog protein 2 (Homo sapiens) (UniProt Q04721); test: Notch2 binders on small-molecule microarrays, primary screen, biochemical, small-molecule microarray, 635 nm fluorescence, stem cell growth factors (AID 1073); settings: Notch2 binding, higher = more signal
# Neurogenic locus notch homolog protein 2 (Homo sapiens), sequence (Q04721 whole entry, looked up, canonical isoform): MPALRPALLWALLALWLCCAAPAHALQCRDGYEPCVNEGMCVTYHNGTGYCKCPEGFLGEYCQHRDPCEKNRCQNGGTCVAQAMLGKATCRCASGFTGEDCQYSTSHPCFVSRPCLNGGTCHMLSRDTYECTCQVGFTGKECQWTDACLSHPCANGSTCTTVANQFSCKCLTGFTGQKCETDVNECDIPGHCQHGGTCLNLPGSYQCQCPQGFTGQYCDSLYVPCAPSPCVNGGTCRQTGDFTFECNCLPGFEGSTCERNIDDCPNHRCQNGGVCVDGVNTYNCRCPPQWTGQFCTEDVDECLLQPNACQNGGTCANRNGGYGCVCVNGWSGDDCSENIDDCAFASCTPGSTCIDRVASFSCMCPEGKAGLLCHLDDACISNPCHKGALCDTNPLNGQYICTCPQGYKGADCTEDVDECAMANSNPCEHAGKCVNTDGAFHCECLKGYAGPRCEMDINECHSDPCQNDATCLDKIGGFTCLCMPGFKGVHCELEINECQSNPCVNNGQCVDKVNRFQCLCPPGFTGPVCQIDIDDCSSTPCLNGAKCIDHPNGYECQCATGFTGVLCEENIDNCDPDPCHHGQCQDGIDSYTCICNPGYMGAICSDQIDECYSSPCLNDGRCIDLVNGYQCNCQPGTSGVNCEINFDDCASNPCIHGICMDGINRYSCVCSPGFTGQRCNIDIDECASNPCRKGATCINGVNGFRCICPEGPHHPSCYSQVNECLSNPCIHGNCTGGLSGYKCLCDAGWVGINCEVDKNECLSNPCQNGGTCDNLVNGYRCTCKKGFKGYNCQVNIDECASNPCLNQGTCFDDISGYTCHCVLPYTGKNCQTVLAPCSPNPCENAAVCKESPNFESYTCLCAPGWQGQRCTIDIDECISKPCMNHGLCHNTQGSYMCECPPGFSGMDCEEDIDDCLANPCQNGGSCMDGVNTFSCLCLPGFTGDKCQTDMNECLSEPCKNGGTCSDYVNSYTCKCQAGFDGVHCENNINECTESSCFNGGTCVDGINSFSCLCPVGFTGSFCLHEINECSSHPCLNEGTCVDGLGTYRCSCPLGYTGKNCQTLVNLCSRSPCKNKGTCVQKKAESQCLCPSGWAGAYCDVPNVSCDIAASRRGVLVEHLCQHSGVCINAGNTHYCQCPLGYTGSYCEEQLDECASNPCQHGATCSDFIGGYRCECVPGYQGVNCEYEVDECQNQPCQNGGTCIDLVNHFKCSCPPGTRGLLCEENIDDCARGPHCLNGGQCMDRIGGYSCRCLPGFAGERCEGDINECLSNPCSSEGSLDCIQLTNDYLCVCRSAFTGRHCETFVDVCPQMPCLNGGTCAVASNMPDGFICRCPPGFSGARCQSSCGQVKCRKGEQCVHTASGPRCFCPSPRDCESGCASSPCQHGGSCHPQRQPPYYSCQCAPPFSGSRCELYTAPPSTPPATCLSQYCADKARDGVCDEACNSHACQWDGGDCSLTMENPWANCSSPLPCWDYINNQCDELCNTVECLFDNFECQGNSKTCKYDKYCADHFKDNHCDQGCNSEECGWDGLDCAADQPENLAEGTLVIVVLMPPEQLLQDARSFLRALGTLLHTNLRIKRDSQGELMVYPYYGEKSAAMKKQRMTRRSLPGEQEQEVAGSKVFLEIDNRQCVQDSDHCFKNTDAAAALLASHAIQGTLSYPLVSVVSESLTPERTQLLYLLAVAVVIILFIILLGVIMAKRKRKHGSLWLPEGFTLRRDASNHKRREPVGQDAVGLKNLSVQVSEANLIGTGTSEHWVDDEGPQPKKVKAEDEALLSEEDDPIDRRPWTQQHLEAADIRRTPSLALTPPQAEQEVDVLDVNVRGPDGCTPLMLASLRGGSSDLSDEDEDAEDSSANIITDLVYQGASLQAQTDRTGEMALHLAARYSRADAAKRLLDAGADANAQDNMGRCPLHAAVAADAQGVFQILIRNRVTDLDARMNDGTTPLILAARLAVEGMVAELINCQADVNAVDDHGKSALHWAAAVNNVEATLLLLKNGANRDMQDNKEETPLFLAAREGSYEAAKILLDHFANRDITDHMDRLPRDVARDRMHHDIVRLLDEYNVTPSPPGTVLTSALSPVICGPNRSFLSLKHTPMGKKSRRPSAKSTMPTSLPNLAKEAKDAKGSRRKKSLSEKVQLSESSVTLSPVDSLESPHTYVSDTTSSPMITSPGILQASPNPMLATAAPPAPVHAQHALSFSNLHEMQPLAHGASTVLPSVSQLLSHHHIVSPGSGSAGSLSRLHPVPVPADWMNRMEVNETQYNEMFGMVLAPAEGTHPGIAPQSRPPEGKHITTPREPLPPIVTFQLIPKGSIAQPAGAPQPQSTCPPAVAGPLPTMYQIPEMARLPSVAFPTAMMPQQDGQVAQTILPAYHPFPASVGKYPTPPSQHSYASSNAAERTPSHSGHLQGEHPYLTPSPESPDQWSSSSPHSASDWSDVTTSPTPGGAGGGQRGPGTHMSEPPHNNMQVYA
# [6] = biological target: Pro-neuregulin-1, membrane-bound isoform (Homo sapiens) (UniProt Q02297); test: NRG1 binders on small-molecule microarrays, primary screen, psychiatric disease protein project, biochemical, small-molecule microarray, fluorescence 635/667 (AID 1075); settings: NRG1 binding, 635 nm fluorescence, higher = more signal;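 further: score combines 667 nm spot fluorescence with signal to noise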
# Pro-neuregulin-1, membrane-bound isoform (Homo sapiens), sequence (Q02297 whole entry, looked up, the tested form may be a part, canonical isoform): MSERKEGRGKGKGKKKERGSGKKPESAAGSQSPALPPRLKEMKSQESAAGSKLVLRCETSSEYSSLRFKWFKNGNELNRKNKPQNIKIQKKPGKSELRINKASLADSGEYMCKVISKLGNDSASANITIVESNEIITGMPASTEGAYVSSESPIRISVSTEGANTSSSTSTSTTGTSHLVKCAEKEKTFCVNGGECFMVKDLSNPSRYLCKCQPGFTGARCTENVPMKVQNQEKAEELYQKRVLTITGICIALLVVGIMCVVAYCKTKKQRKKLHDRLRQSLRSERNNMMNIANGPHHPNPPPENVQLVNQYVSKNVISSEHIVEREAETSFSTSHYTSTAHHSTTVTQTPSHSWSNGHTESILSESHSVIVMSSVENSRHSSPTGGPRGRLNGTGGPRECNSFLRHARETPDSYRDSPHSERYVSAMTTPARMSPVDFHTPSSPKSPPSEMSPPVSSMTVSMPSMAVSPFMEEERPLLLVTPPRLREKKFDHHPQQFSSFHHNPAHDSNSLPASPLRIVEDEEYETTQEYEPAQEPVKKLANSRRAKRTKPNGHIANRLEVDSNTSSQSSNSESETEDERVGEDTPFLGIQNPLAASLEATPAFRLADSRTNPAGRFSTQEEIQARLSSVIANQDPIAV
# [7] = system: Neuregulin-1 EGF-like domain; test: binders of neuregulin-1 EGF-like domain, primary screen, biochemical, small-molecule microarray, 635 nm fluorescence (AID 1081); settings: small-molecule microarray binding, higher = more signal;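 further: binding of the protein to compounds printed on small-molecule microarray slides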
# [8] = FRG1 promoter luciferase signal modulators, primary screen, FRG1 inhibition for FSHD, cell-based, C2C12 myotubes, firefly/Renilla luciferase, luminescence (AID 1084); settings: higher = more signal, called active from +8 up or from −8 down
# [9] = binders of probe aFST on microarray, primary screen, stem cell growth factor project, biochemical, small-molecule microarray, fluorescence 635/667 (AID 1086); settings: higher = more signal;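 further: score merges 667 nm fluorescence with signal-to-noise of each printed compound spot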
# [10] = binders of probe aHhip on microarray, primary screen, stem cell growth factor project, biochemical, small-molecule microarray, fluorescence 635/667 (AID 1087); settings: higher = more signal;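 further: score merges spot fluorescence at 667nm with spot signal to noise ratio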
Structure (SMILES),composite z-score [1],composite z-score [2],composite z-score [3],composite z-score [4],composite z-score [5],composite z-score [6],composite z-score [7],z-score [8],composite z-score [9],composite z-score [10]
Cc1ccc(S(=O)(=O)NC(CCc2ccccc2)CC(=O)C(C)(C)C)cc1 (stereo not given),-0.651,0.339,-0.228,0.711,0.747,0.132,0.459,-3.04 (inactive),0.195,-0.261
CC(C)=CCCC(C)=CCON=C1C[C@@H](O)[C@@H](O)[C@@H]2[C@@H]3C(=O)N(C[C@@H]4CCCO4)C(=O)[C@@H]3CC[C@H]12,-0.532,1.78,-0.142,0.508,0.583,0.447,1.05,-0.0588 (inactive),0.417,-0.0645
COc1cccc([C@@H]2Oc3ccc(OC)cc3C(=O)[C@H]2O)c1,-0.457,0.0796,0.0288,0.209,0.5,0.788,1.04,7.25 (inactive),-0.0662,-0.0994
C[C@@H](ON=C1[C@H]2CCn3c(=O)n(-c4ccccc4)c(=O)n3[C@H]2[C@H](O)[C@@H]2O[C@H]12)c1cn([C@@H]2COC[C@H]2O)nn1,-0.648,0.653,-0.0529,0.35,0.213,0.406,0.261,1.15 (inactive),0.236,0.0274
CCOC(=O)[C@H](CC(C)C)NC(=O)CCC1CC(OC(=O)NCc2cccc3ccccc23)CC2(CCCC(COC(=O)NCCc3ccc(Cl)cc3)O2)O1 (stereo not given in full),-0.318,-0.19,-0.0797,0.293,0.461,0.533,0.744,1.83 (inactive),-0.001,-0.0994
O=C1[C@H]2[C@H]3[C@H](O)[C@H](O)CC(=NO[C@@H]4O[C@H](CO)[C@@H](O)[C@H](O)[C@H]4O)[C@H]3CC[C@H]2C(=O)N1c1cccc(Oc2ccccc2)c1,-0.249,0.128,-0.0867,0.435,0.387,-0.106,0.843,0.0203 (inactive),-0.278,-0.0024
CO[C@H]1COC(=O)[C@@H](Cc2ccccc2)NC(=O)[C@@H](C)COC(=O)CCC[C@@H]1C,-0.388,0.433,-0.0319,0.286,0.106,-0.203,-0.361,-0.224 (inactive),0.23,-0.0391
CCOC(=O)[C@H](Cc1ccccc1)NC(=O)OC1CC(CCC2CC(CC)=NO2)OC2(CCCC(COC(=O)NCCC(C)C)O2)C1 (stereo not given in full),-0.436,-0.235,-0.0692,0.354,0.165,0.418,0.86,0.309 (inactive),-0.0729,-0.218
CCOC(=O)[C@H](Cc1ccccc1)NC(=O)CCC1CC(OC(=O)NCCc2ccc(F)cc2)CC2(CCCC(COC(=O)NCc3ccccc3)O2)O1 (stereo not given in full),-0.434,-0.0986,-0.0887,0.854,0.679,0.331,0.903,0.292 (inactive),0.0791,-0.0994
CCN1C(=O)[C@H]2[C@H]3[C@H](O)[C@H](O)CC(=NO[C@@H](C)c4cn([C@H](CO)Cc5ccccc5)nn4)[C@@H]3CC[C@H]2C1=O,-0.687,0.387,-0.0704,0.859,1.51,0.256,0.971,0.345 (inactive),0.759,-0.226
COc1ccc(O[C@@H]2[C@H](O)CO[C@@H]2C=Cc2ccccc2)cc1,-0.277,0.232,-0.0482,0.336,-0.0587,0.46,0.102,-0.136 (inactive),0.0116,0.281
O=C1C[C@@H](O)[C@@H](O)[C@@H]2[C@@H]3C(=O)N(C[C@@H]4CCCO4)C(=O)[C@@H]3CC[C@@H]12,-0.58,0.203,-0.0329,0.58,0.686,0.123,0.459,-1.13 (inactive),0.817,0.21
CON=Cc1ccc(C(=O)N2[C@H](c3ccc(C)cc3)[C@@H](C)CC[C@H]2C(=O)OC)cc1,-0.13,0.486,-0.134,0.363,0.489,0.424,0.843,0.0346 (inactive),0.267,-0.236
CC(C)CON=C1C[C@@H](O)[C@@H](O)[C@@H]2[C@@H]3C(=O)N(c4cccc(Oc5ccccc5)c4)C(=O)[C@@H]3CC[C@@H]12,-0.509,0.14,-0.13,0.206,0.336,0.61,1.1,-1.18 (inactive),-0.129,0.0373
CO[C@@H]1COC(=O)CC=C[C@@H](C)[C@@H]2C=C[C@H](O)[C@@H](COC(=O)CC=C[C@H]1C)O2,-0.304,1.7,-0.192,-0.14,-0.703,-0.421,0.824,-0.715 (inactive),-0.245,0.0714
COC(=O)CC=C[C@@H](C)[C@@H](C=NOC[C@H]1O[C@H](c2ccccc2)C=C[C@@H]1Oc1ccc(OC)cc1)NS(=O)(=O)c1ccc(C)cc1,0.577,-0.564,-0.127,-1.06,-0.766,-0.754,-1.29,-0.461 (inactive),-0.0763,-0.0645
COc1ccc(O[C@H]2C=C[C@@H](c3ccccc3)O[C@@H]2CON=CC[C@@H]2C=C[C@H](OC(C)=O)[C@@H](COC(C)=O)O2)cc1,-0.142,0.0191,-0.0667,0.138,-0.265,-0.364,-0.216,1.01 (inactive),0.388,-0.0994
CON=C[C@@H](NS(=O)(=O)c1ccc(C)cc1)[C@H](C)C=CCC(=O)OC,-0.303,0.0827,-0.125,-0.224,-0.98,-0.23,0.0812,0.494 (inactive),-0.371,-0.189
CCOC(=O)NN=C1C[C@@H](O)[C@@H](O)[C@@H]2[C@@H]3C(=O)N([C@@H](C)c4ccccc4)C(=O)[C@@H]3CC[C@H]12,-0.322,-0.0183,-0.085,0.321,0.453,-0.0718,0.0602,-0.223 (inactive),0.252,0.138
O=C1[C@H]2[C@H]3[C@H](O)[C@H](O)CC(=NOC[C@@H](O)COCc4ccco4)[C@H]3CC[C@H]2C(=O)N1c1ccc(F)cc1F,-0.191,0.862,-0.142,0.0434,-0.853,-0.452,1.23,-1.53 (inactive),-0.999,-0.0047
CC(=O)OC[C@H]1O[C@H](CC=NO[C@H](C)c2cn([C@H](CO)Cc3ccccc3)nn2)C=C[C@@H]1OC(C)=O,-0.789,0.379,-0.087,0.541,0.911,1.33,0.711,0.235 (inactive),0.246,-0.201
O=C(NN=C1C[C@@H](O)[C@@H](O)[C@@H]2[C@@H]3C(=O)N(C[C@@H]4CCCO4)C(=O)[C@@H]3CC[C@H]12)OCc1ccccc1,0.0589,0.349,-0.118,-0.0255,-0.248,-0.117,-0.637,-0.361 (inactive),0.556,-0.0994
CC(C)=CCCC(C)=CCON=C1C[C@@H](O)[C@@H](O)[C@@H]2[C@@H]3C(=O)N(C(C)(C)C)C(=O)[C@@H]3CC[C@H]12,-0.28,-0.0211,0.0122,0.406,0.591,0.0095,0.744,0.132 (inactive),-0.0538,-0.0994
CO[C@@H]1COC(=O)[C@@H](C)COC(=O)[C@@H](C)NC(=O)CC=C[C@@H]1C,-0.538,0.544,-0.133,0.231,0.198,-0.308,0.675,0.156 (inactive),-0.235,-0.342
O=C(NN=C1C[C@@H](O)[C@@H](O)[C@@H]2[C@@H]3C(=O)N(Cc4ccccc4)C(=O)[C@@H]3CC[C@@H]12)OCc1ccccc1,-0.404,0.408,-0.0229,0.155,0.495,-0.358,-0.871,-0.119 (inactive),-0.0711,0.233
C#CCCCON=C1C[C@@H](O)[C@@H](O)[C@@H]2[C@@H]3C(=O)N(Cc4ccccc4)C(=O)[C@@H]3CC[C@@H]12,-0.19,0.421,-0.0887,0.0443,0.181,0.0645,-0.816,-0.211 (inactive),0.53,0.0176
CCOC(=O)[C@H](CC(C)C)NC(=O)CCC1CC(OC(=O)NCc2cccc3ccccc23)CC2(CCCC(COC(=O)NCc3cccc(C(F)(F)F)c3)O2)O1 (stereo not given in full),-0.5,0.0221,-0.125,0.469,0.611,-0.0419,0.0188,-1.03 (inactive),-0.262,0.0749
